Test results taken from PubChem BioAssay AID1259343 (VanderVen Lab, College of Veterinary Medicine, Cornell …, 2017).
About 2,900 (47%) of roughly 6,200 compounds were called active. Cut-off read from the data, not from the text of the source: active = inhibition above about 50%; inactive = the rest. The set was probably picked from earlier hits. The list shows a part of the results.

Assay: Mycobacterium tuberculosis growth inhibition, primary screen (AID 1259343)
Conditions: inhibition: at 10 µM, active compounds read high; outcome: 10 uM

SMILES | inhibition
CN1CCC[C@@H]1CCO[C@](C)(c1ccccc1)c1ccc(Cl)cc1 | 37.7% (inactive)
N#Cc1ccc(NC2CCN(c3ncccn3)CC2)cc1C(F)(F)F | 26.1% (inactive)
CN=c1scc(C)n1N=C(C)c1cccc(F)c1 | 15.2% (inactive)
COc1cc(NC(=O)c2ccc(N3CCC(C)=N3)cc2)cc(OC)c1 | 71% (active)
Cc1ccc(CCC2CCN(C(=O)Nc3cccnc3)CC2)cc1 | 90.4% (active)
CCOc1ccc(Oc2ccccc2NC(C)=O)cc1 | 73.6% (active)
CCc1ccc(CNc2ccc(CNc3ncn[nH]3)cc2)cc1 | 91.1% (active)
Cc1cc(NC(=O)c2cccs2)n(-c2nc(C)c(C)c(=O)[nH]2)n1 | 98.8% (active)
O=S(=O)(c1ccc(Cl)s1)N1CCCc2cccc(O)c21 | 43.4% (inactive)
NC(=S)Nc1nc2ccccc2s1 | 89.5% (active)
O=C(c1c(F)c(F)cc(F)c1F)N1CCC(Cc2ccc(C(F)(F)F)cc2)CC1 | 71.6% (active)
CN(Cc1ccc(Cl)c(Cl)c1)C(=O)c1csc(-c2cccs2)n1 | 56.2% (active)
Clc1ccc2nc(SCCC3CCCCC3)[nH]c2c1 | 23.7% (inactive)
CC(C)c1ccc(NC=C2C(=O)OC(C)(C)OC2=O)cc1 | 85.2% (active)
Cc1ccc(NC(=O)CN2CSCC2=O)cc1OCC(F)F | 81.5% (active)
CCc1cc(=O)[nH]c(-n2nc(C)cc2NC(=O)c2ccco2)n1 | 100% (active)
COc1ccc(NC(=O)c2sc(=O)n(Cc3ccccc3)c2C)cc1 | 5.9% (inactive)
Cc1nc(CSCC(=O)Nc2ccc(C)c(Cl)c2)no1 | 39.4% (inactive)
Fc1ccc(-c2noc3nc(OCc4ncccn4)ccc23)cc1 | 46% (inactive)
COc1ccc2c(c1OC)C(=O)OC2Nc1ccc(I)cc1 (configuration not stated) | 72.8% (active)
CC(C)C(=O)NC(=S)Nc1nc2ccc(Cl)cc2s1 | 13.7% (inactive)
CCC1=NOC(c2nc3sc(C(C)(C)C)cc3c(=O)[nH]2)C1 (configuration not stated) | 25.8% (inactive)
CC(C(=O)NCc1ccccc1Cl)n1nnc(-c2ccco2)n1 (configuration not stated) | 56.3% (active)
S=C(SC1OCCOC1SC(=S)N1CCOCC1)N1CCOCC1 (configuration not stated) | 99.8% (active)
COCCNC(=O)Cc1cc(-c2cc3ccccc3o2)on1 | 34.7% (inactive)
CCc1nc2cc(NC(=O)CC3CCCCC3)ccc2o1 | 89.5% (active)

SMILES | inhibition
CSC1(CNc2ccc(Br)cn2)CCOCC1 | 57.5% (active)
COc1ccc(NC(=O)CCc2ccccc2C#N)cc1 | 27.5% (inactive)
CCCCOc1ccc(C(=O)Nc2cc(C)nn2-c2nc(C)c(C)c(=O)[nH]2)cc1 | 16.8% (inactive)
Cn1c(CNC(=O)Cc2c(Cl)cccc2Cl)n[nH]c1=S | 8.23% (inactive)
Cc1nc(-n2nc(C3CC3)cc2NC(=O)c2cccc(F)c2)[nH]c(=O)c1C | 100% (active)
Cc1cc(=O)[nH]c(-n2nc(-c3cccs3)cc2NC(=O)c2ccco2)n1 | 99.9% (active)
CC1NC(=S)N(c2ccc(C(C)C)cc2)C1=O (configuration not stated) | 95.8% (active)
COc1cc(OC)c2c(OC)c(-c3ccc4c(c3)OCO4)c(=O)oc2c1 | 70.6% (active)
CC(NC(=O)COc1ccccc1F)C1CC2CCC1C2 (configuration not stated) | 95.6% (active)
Cc1ccc(CSc2nc(CC(=O)O)cs2)cc1 | 31.9% (inactive)
CN(C)C(=O)C1(CNC(=O)Nc2ccc(F)c(C(F)(F)F)c2)CCCC1 | 4.66% (inactive)
Cc1cc(I)ccc1N | 83.3% (active)
COc1cccc(C(=O)Nc2ccc(S(=O)(=O)C(F)F)cc2)c1 | -1.65% (inactive)
COc1ccc(/C=C/C(=O)c2cc(O)ccc2O)cc1 | 97.6% (active)
O=C(NS(=O)(=O)C1CCCC1)c1ccc(F)c(F)c1 | 25.9% (inactive)
CCC(CNC(=O)/C=C/c1sccc1C)c1ccccc1 (configuration not stated) | 28.2% (inactive)
Cc1cc(NC(=O)C2CCC2)n(-c2ccc(C(F)(F)F)cn2)n1 | 79.6% (active)
N#Cc1ccc(CSc2ncccn2)cc1 | -28.1% (inactive)
Cc1ccc(C)c(COc2cccn3c(CCNC(=O)COCc4ccccc4)cnc23)c1 | 33.6% (inactive)
COc1cccc(NC(=O)N2CCN(CCCOC(c3ccc(Cl)cc3)c3ccc(Cl)cc3)CC2)c1 | 15.9% (inactive)
Cc1cnn(CCc2nc(-c3cc(Br)cs3)no2)c1 | 36.5% (inactive)
CN(CC(=O)c1cccc(Br)c1)C1CCCCC1 | 13.2% (inactive)
CCc1ccc(-c2nc(SC3CCCCC3=O)n[nH]2)cc1 (configuration not stated) | 57.1% (active)
Cc1ccc(OCC(O)Cn2nnc3ccccc3c2=O)cc1 (configuration not stated) | 35% (inactive)
CCOc1ccccc1OCCOc1ccccc1 | 27.6% (inactive)
Brc1ccc(-c2ccc(C=NNC3=NCCCCC3)o2)cc1 | 92.4% (active)

SMILES | inhibition
CCCCc1ccc(-n2c(C)c(C)n3c4c(=O)n(CCCO)c(=O)n(C)c4nc23)cc1 | 46.3% (inactive)
O=C(/C=C/c1cccc([N+](=O)[O-])c1)n1cnc2ccccc21 | 96.9% (active)
O=c1cc(CN2CCc3ccccc32)occ1OCc1ccc(Cl)cc1 | 1.87% (inactive)
Cc1oc(=O)oc1CN1CCN(c2cc3c(cc2F)c(=O)c(C(=O)O)c2n3C(C)S2)CC1 (configuration not stated) | 96.9% (active)
CN(Cc1ccc2nsnc2c1)Cc1nc(Cc2ccccc2Cl)no1 | 31.6% (inactive)
c1ccc2c(c1)CCN(c1ncnc3c1oc1ccccc13)C2 | 19.2% (inactive)
CCc1cc(=O)[nH]c(-n2nc(C)cc2NC(=O)c2ccccc2[N+](=O)[O-])n1 | 101% (active)
O=S(=O)(Nc1cc(Cl)cc(Cl)c1)c1cc(Cl)ccc1Cl | 56.9% (active)
O=S(=O)(Oc1ccc2ccccc2c1Cl)N1CCCCC1 | 0.9% (inactive)
CCNC(=S)N1CCN(S(=O)(=O)c2ccc(Cl)s2)CC1 | 99.5% (active)
CCc1cnc(C)nc1N1CCCC(C(=O)c2ccc(C(F)(F)F)cc2)C1 (configuration not stated) | 51.3% (active)
FC(F)(F)c1cc(Nc2ncnc3sccc23)ccc1Br | 23.6% (inactive)
O=c1ccc2ccc(O)cc2o1 | 74% (active)
COC(=O)C(Cc1ccc(OCCn2c(=O)sc3cc(C(=O)c4ccccc4)ccc32)cc1)C(=O)OC | 51.7% (active)
O=C(CNc1ccc(Cl)cc1F)N1CCCc2ccccc21 | 50.7% (active)
Cc1cc(NC(=O)c2cccc(C(F)(F)F)c2)n(-c2nc3c(c(=O)[nH]2)CCC3)n1 | 100% (active)
COc1cccc(-c2nc3ccc(-c4cccc(Cl)c4)cn3c2CN2CCNCC2)c1 | 23.2% (inactive)
Cc1cccc(-n2ncc3c(=O)[nH]c(-n4nc(C)cc4N)nc32)c1 | 102% (active)
Cc1ccc(OCc2nc(CC(=O)N(C)CC3CCCCC3)cs2)cc1 | 79.4% (active)
Cc1ccc(NC(=O)CSc2nc(CC(=O)NCCC3=CCCCC3)cs2)cc1 | 81.6% (active)
O=C(Nc1ccc(Oc2ccccc2F)cc1)C1CCN(C(=O)C2CCCCO2)CC1 (configuration not stated) | 88.7% (active)
c1ccc(Cn2cc(CN3CCN(c4ncccn4)CC3)c(-c3cc4ccccc4o3)n2)cc1 | inactive
Cc1ccc(C)c(Oc2cc(-n3ncc(Cl)c(Cl)c3=O)nc(C)n2)c1 | 101% (active)
NC(=S)NN=Cc1ccc(-c2nc3ccccc3s2)o1 | 67.3% (active)
CC(C)c1nnc(NC(=O)c2cccc(I)c2)s1 | 90.6% (active)
N#CC(=Cc1cccc2ccccc12)c1ccccn1 | 22.6% (inactive)

SMILES | inhibition
COc1ccc(N2C(=O)C3N=NN(Cc4ccccc4C)C3C2=O)cc1Cl (configuration not stated) | -10.3% (inactive)
O=C(Nc1nnc(C2CC2)s1)N1CCC(Cc2cccc(F)c2)CC1 | -2.76% (inactive)
CC(=NNc1ncc(Cl)cc1Cl)c1ccc(Cl)s1 | 30.7% (inactive)
CCOc1ccc(-c2ccc(=O)n(Cc3ccccc3)n2)cc1 | 41.1% (inactive)
Cc1nc(-c2ccccn2)[nH]c(=O)c1CC(=O)N1CCc2ccccc2C1 | 67.7% (active)
C=CCc1c(C)nc2c(-c3ccccc3)cnn2c1NCCN(C)C | inactive
COc1ccccc1Cn1c(C(=O)N2CCN(C(=O)C(Cl)c3ccccc3)C(C)C2)cc2ccsc21 (configuration not stated) | 35.9% (inactive)
CC(=NNc1ncnc2sc(C)c(C)c12)c1ccc(Cl)s1 | 47.1% (inactive)
O=C1C(=Cc2ccc(Br)s2)CCc2ccccc21 | 0.54% (inactive)
C=C(C)NC(=S)Nc1nccs1 | 7.83% (inactive)
CNC(=O)COc1ccc(-c2cccc(-n3cccn3)c2)cc1 | 54.7% (active)
O=C(NCc1cccnc1-n1cccn1)C1CCCN(Cc2cccnc2)C1 (configuration not stated) | -13.9% (inactive)
CCOC(=O)C(C#N)=Cc1cn(CCC#N)nc1-c1ccc(Br)cc1 | -13.1% (inactive)
CC(C)CCNCC(O)CON=C1c2ccccc2-c2ccccc21 (configuration not stated) | 84.8% (active)
S=c1[nH]nc(COc2ccc(Cl)cc2Cl)o1 | 79.7% (active)
CCN(CC)C(=O)N1CCN(c2ccc(Nc3ccnc4cc5ccccc5cc34)cc2)CC1 | -24.5% (inactive)
C#CCOc1cccc(NC(=O)CSC2CCS(=O)(=O)C2)c1 (configuration not stated) | 84.6% (active)
CC(C)Cn1c(CN(C)Cc2ncc[nH]2)nc2ccccc21 | 29.8% (inactive)
COc1ccc2oc(=O)cc(-c3cc4cc(Br)ccc4o3)c2c1 | -2.37% (inactive)
COc1cc(/C=C/C(=O)Nc2cc(C)nn2-c2nc(C)c(C)c(=O)[nH]2)cc(OC)c1OC | 99.5% (active)
COc1cccc(CNC(=O)c2ccc(-c3ccc(F)cc3)s2)c1 | inactive
O=[N+]([O-])c1cccc(-c2n[nH]c(=S)o2)c1 | 91.4% (active)
Cc1cc(=O)[nH]c(-n2nc(C)cc2NC(=O)c2cccc3ccccc23)n1 | 101% (active)
O=C1C2=C(Nc3ccccc3SC2c2cccs2)c2ccccc21 (configuration not stated) | 21.4% (inactive)
